Bioassay records as filed in PubChem BioAssay.
A3A deaminase: blocks human APOBEC3A ssDNA deamination; P31941; recombinant A3A, FAM/TAMRA ssDNA deamination fluorescence; inhibition, % at 20 µM; 330,000 tested, 0.41% active; AID 493011;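 active means at least 40% inhibition at 20 µM here, with at most 30% in a related deaminase screen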
A3G deaminase: APOBEC3G (human) deaminase inhibition; 330,000 tested, 0.28% active; recombinant A3G, ssDNA deamination FAM/TAMRA fluorescence; inhibition, % at 20 µM; Q9HC16;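 active means inhibition of at least 40% at 20 µM, with no more than 30% in the related APOBEC3A deaminase screen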
Target sequence (Q9HC16 whole entry, looked up): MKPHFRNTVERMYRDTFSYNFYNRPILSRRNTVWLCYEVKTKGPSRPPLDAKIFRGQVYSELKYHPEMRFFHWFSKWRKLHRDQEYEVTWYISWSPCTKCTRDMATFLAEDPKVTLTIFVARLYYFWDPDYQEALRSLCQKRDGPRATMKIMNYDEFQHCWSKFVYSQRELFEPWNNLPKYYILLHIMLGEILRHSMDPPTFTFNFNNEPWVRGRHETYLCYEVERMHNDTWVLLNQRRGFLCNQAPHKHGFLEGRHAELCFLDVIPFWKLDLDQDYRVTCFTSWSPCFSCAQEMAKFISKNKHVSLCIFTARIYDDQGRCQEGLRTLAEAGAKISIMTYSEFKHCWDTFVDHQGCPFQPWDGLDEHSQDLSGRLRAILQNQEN
NRP1-CendR mod: alters CendR peptide binding to human NRP-1; AID 602438; inhibition, % at 25 µM; O14786; FAM-RPARPAR peptide binding to NRP-1, fluorescence polarization; 360,000 tested, 0.85% active;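 active means inhibition or corrected inhibition above about 18%, plus a signal ratio from 0.5 to 1.5, limit read from the data, passing the limit was not always enough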
ALR H2O2 inh: human ALR oxidase inhibition via reduced H2O2. P55789. purified ALR, DTT oxidation, H2O2 HRP-luminol luminescence. inhibition, % (concentration not given with the values). 290,000 tested, 3.8% active. AID 485317;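 active means mean replicate inhibition above about 79%, with every replicate also reaching it, limit read from the data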
CR mimetic SO: caloric restriction mimetics inhibiting age-related superoxide in yeast | S. cerevisiae aged cells, superoxide DHE fluorescence; active compounds read low | superoxide response (% of plate mean), % at 10 µM | 330,000 tested, 0.18% active;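 active means superoxide response under a set limit, about three screen SD below normal, cut at about 65% in these data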;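 further: yeast aged for seven days with compound at 30 °C before DHE staining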
PfM18AAP inh: blocks P. falciparum M18 aspartyl aminopeptidase | recombinant PfM18AAP, H-Glu-NHMec fluorogenic cleavage | inhibition, % at 7.35 µM | 290,000 tested, 1.2% active;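 active means inhibition above the campaign mean inhibition over all tested compounds plus 3 SD, cut at about 28% in these data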
A3G conf: confirmation of human APOBEC3G DNA deaminase inhibitors; shares compounds with A3G deaminase; recombinant A3G ssDNA deaminase, UDG/FAM-TAMRA fluorescence; inhibition, % at 20 µM; 890 tested, 72% active; AID 493152;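 active means inhibition reaching a set limit in any replicate at 20 µM, the limit being 80% of the first screen's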
UDG A3G counter: E. coli UDG inhibition in APOBEC3G counter-screen; inhibition, % at 20 µM; shares compounds with A3G deaminase; AID 504715; 710 tested, under 10 active; UDG counterscreen, FAM/TAMRA oligo fluorescence;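 active means compounds giving 40% or more inhibition at 20 µM in any one of the three replicates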;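 further: inhibitors lower the FAM signal released by uracil excision and alkaline cleavage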
Target sequence (P12295 whole entry, looked up): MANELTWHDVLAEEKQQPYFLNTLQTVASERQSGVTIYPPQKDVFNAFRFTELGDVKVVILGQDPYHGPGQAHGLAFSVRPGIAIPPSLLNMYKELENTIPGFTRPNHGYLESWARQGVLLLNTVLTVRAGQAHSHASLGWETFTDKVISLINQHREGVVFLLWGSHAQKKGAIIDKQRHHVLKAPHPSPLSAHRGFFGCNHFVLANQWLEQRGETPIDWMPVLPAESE
A number is an active result; - = inactive; . = not tested or not shown; + = active, no number. Compounds with a hit are over-represented: about 5.2% of the library has one in this group of screens.

SMILES	A3A deaminase	A3G deaminase	NRP1-CendR mod	ALR H2O2 inh	CR mimetic SO	PfM18AAP inh	A3G conf	UDG A3G counter
COc1ccc(CN(C)C(=O)c2ccncc2)c(OC)c1	-	-	-	-	-	-	.	.
CCCN(C(=O)c1ccco1)c1nnc(-c2cccc(C)c2)s1	-	64.8	-	.	-	-	-	.
Cc1cccc(C)c1NC(=O)C1(C)CCC(=O)N1c1cc(C(C)(C)C)nn1C (stereo not given)	.	.	-	.	.	.	.	.
CCOCCCn1c(-c2ccc(Cl)cc2)n[nH]c1=S	-	53	-	-	-	-	62	-
O=C(c1ccc(F)cc1)C1CCN(CCn2c(=S)[nH]c3ccccc3c2=O)CC1	-	-	.	-	-	-	.	.
CN(C)S(=O)(=O)c1ccc2c(c1)c(=O)c(C(=O)NCCCN1CCCCCC1)cn2C	-	52	-	-	-	-	-	.
Clc1ccc(Cl)c(-c2nn3c(COc4ccccc4)nnc3s2)c1	-	45.9	-	-	-	-	51.0	-
COc1ccc(C(=O)CC(=O)c2ccccc2)cc1	-	-	-	-	-	.	.	.
Cc1ccc(C)n1-c1nc(=S)[nH][nH]1	-	58.6	-	-	-	-	73.7	-
CCC(Sc1nc(N)cc(N)n1)C(=O)O (stereo not given)	-	44	-	.	-	-	-	.
Nc1ccc2nc(-c3cccc(-c4nc5ccc(N)cc5[nH]4)n3)[nH]c2c1	-	43.5	-	98.8	-	-	29.2	-
Cc1nc2[nH]c(=S)[nH]c2cc1Br	-	47.1	-	-	-	-	82.5	-
CN1CCN(c2ccc([N+](=O)[O-])cc2S(=O)(=O)N2CCOCC2)CC1	-	-	-	-	-	-	.	.
Nc1scc2c(C(=O)N/N=C/c3ccc(Cl)cc3)nn(-c3ccccc3)c(=O)c12	-	50.9	-	-	-	-	+	-
Cc1cccc(C)c1N1C(=O)c2ccccc2NC(=O)C1C(=O)Nc1ccc(N2CCOCC2)cc1 (stereo not given)	.	.	-	.	.	.	.	.
O=C(Cc1ccc(Cl)cc1Cl)Nc1cccc(S(=O)(=O)Nc2ccccc2F)c1	-	56	-	-	-	29	74	-
Nc1ccccc1SSc1ccccc1N	-	82	-	.	-	-	63	-
COc1cccc(/C=N/n2c(-c3cc(C)[nH]n3)n[nH]c2=S)c1O	-	53	-	98	-	-	85	-
COc1ccccc1C(=O)NC(=S)Nc1cccnc1Cl	-	-	-	-	-	-	.	.
Cc1nc2scc(-c3ccccc3)c2c(=O)n1N=C1C=CC(=O)C=C1	-	65	.	.	.	-	93	-
O=S(=O)(Nc1ccccc1F)c1cccc(NC(=S)NCCN2CCOCC2)c1	-	71	-	-	-	.	80	-
CCCCCn1c(=O)c2ccccc2n2c(=S)[nH]nc12	-	43	-	-	-	-	76	-
Clc1ccccc1-c1nnc2sc(-c3ccc4c(c3)OCO4)nn12	-	53	-	-	-	-	40	-
N#Cc1cccc(N=c2ssnc2Cl)c1	-	74	.	.	.	29	88	-
N#Cc1ccc(C(=O)Nc2nnc(-c3ccccn3)o2)cc1	-	-	-	.	-	-	.	.
SMILES	A3A deaminase	A3G deaminase	NRP1-CendR mod	ALR H2O2 inh	CR mimetic SO	PfM18AAP inh	A3G conf	UDG A3G counter
COc1cccc(-c2cc(C(F)(F)F)n3nc(C(=O)Nc4c(C)n(C)n(-c5ccccc5)c4=O)cc3n2)c1	-	-	-	-	-	-	.	.
CCOc1ccc(Nc2nc3cc(S(=O)(=O)N(CC)CC)ccc3o2)cc1	-	50	-	-	-	-	62	-
Cc1ccc(C(=O)CSc2nnnn2C(C)C)c(C)c1	-	54	-	-	-	-	-	-
O=C(OCc1cc2ccccc2[nH]c1=O)c1ccccc1	-	-	-	-	-	-	.	.
COc1ccc(-c2cn[nH]c2C)cc1	-	-	-	-	-	-	.	.
CC(C)c1cccc(C(C)C)c1NC(=O)COC(=O)[C@H](C)NC(N)=O	-	-	-	.	-	-	.	.
O=c1c(-c2ccccc2)c(O)c2cccc3c2n1CCC3	-	-	-	-	-	-	.	.
CCn1c(CSCc2ccccc2)n[nH]c1=S	-	41	-	-	-	-	85	-
COc1ccccc1NC(=O)CSc1ccc(-c2ccco2)nn1	-	-	-	-	-	-	.	.
C=C(C)C(=O)Nc1cccc(C2=NOC3(C2)C[C@H](C(N)=O)N(C(=O)CC#N)C3)c1 (stereo not given in full)	-	74.2	.	-	-	.	73.2	.
S=c1nc(C2CCCCC2)[nH][nH]1	-	43	-	-	-	-	87	-
C/C(=N/NC(=O)Cc1ccccc1)c1ccc(C)s1	-	-	-	-	-	-	.	.
N#C/C(=C(/O)COc1ccc(Cl)cc1)c1nc2ccccc2s1	-	57	-	-	-	-	-	-
O=C(CCCN1C(=O)/C(=C\c2ccccc2)SC1=S)Nc1ccc(O)cc1C(=O)O	-	-	-	-	-	-	.	.
COc1ccccc1C(=O)Nc1ccc(N2CCN(C(C)=O)CC2)cc1	-	-	-	-	-	-	.	.
CN1CCc2c(sc(NC(=O)c3ccc(C(=O)c4ccccc4)cc3)c2C(N)=O)C1	-	-	-	-	-	-	.	.
Cc1cc(C)c2[nH]c(=S)cc(C)c2c1	-	73	-	-	-	-	+	-
CC(C)c1ccc(NNC(=O)C2CCC2)cc1	-	50	-	.	-	-	-	.
O=C(COC(=O)COc1ccc(Br)cc1)NCC1CCCO1 (stereo not given)	-	-	-	.	-	.	.	.
N#Cc1cc(-c2ccccc2)[nH]c1-c1nccc2ccccc12	-	41.4	-	-	-	-	-	.
C/C(=N\NC(=O)C(=O)N/N=C(\C)c1cccc(O)c1)c1cccc(O)c1	-	58	-	-	-	-	-	.
O=[N+]([O-])c1cccc(/C=N/n2c(COc3ccccc3)n[nH]c2=S)c1	-	59	-	.	-	-	73	-
COc1ccc(Cn2ccc(=O)c(Cc3c(Cl)cccc3Cl)c2C)cc1	-	-	-	-	-	-	.	.
COc1cccc(/C=N/n2c(-c3n[nH]c4c3CCC4)n[nH]c2=S)c1O	-	66.3	-	97.0	-	-	82.0	-
Cc1cc(-c2n[nH]c(=S)n2/N=C/c2ccccc2[N+](=O)[O-])n[nH]1	-	61	-	95	-	-	82	-
COc1ccc(Cl)cc1NC(=O)c1ccccc1C	-	41	-	-	-	-	-	.
COC(=O)c1ccc(CNC(=O)CN2C(=O)NC(Cc3ccccc3)(c3ccccc3)C2=O)cc1 (stereo not given)	.	.	-	.	.	.	.	.
O=C(Cc1ccccc1)NNc1ccc2ccccc2c1	-	-	-	-	-	-	.	.
CC(Cc1c[nH]c2ccccc12)C(=O)O (stereo not given)	-	40	-	-	-	-	45	.
